PubChem BioAssay (NCI)
Compounds without any hit were thinned out: in the full panel of roughly 79,000, 15% have a hit. Unmarked numbers belong to inactive results. Cut-off read from the data, not from the text of the source: active = growth inhibition above about 70%; inactive = the rest.

Experiment: NCI Yeast Anticancer Drug Screen. Data for the mlh1 rad18 strain (AID 175)
Conditions: S. cerevisiae mlh1 rad18 strain growth inhibition; at 50.0 µM; active compounds read high
Procedure, shortened: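 Cells of a genetically altered yeast strain, deficient in DNA damage repair, were treated with compound. Their growth was then compared with that of vehicle-treated cultures to give inhibition.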

SMILES	growth inhibition [%]
O=S(=O)(Nc1ccc(-c2ccccc2)cc1)c1ccc([As](=O)(O)O)cc1	40
CN(N)/N=N/c1nc[nH]c1[N+](=O)[O-]	-3.4
CNC(=O)O/N=C(\SC)C(=O)N(C)C	-1.05
